Measured values taken from ChEMBL document CHEMBL4513216, “Probing the Open Global Health Chemical Diversity Library for Multistage-Active Starting Points for Next-Generation Antimalarials” (ACS Infect Dis, 2020).
In all, about 69,000 compounds went through this assay and about 8,600 (12%) showed an effect of 50% or more. For the sample, strong results were picked, then their nearest neighbours and some compounds at random.

These compounds were tested on Plasmodium berghei (assay: Screen against P. berghei liver stage (PbLuc), transformed with Luciferase, at 10uM). Settings: tested at 10 uM.
Type: functional, HepG2

SMILES	INHIBITION [%]
O=C(NCC1(CO)CC1)NC(c1nccs1)C1CC1 (configuration not stated)	-10.8
COCCN1CCO[C@H]2CN(C(=O)c3ccncc3F)C[C@H]21	-52.3
O=C(Cc1cccc(O)c1)NCCCNC(=O)c1cccc(F)c1	8.64
CCCc1cc(C(=O)Nc2nc(SC)ns2)n(C)n1	-106.9
CCN(CC)Cc1ccc(C(=O)N2CCCC2Cn2cc(C)cn2)o1 (configuration not stated)	-4.3
CN1CCCC1CCn1ccnc1-c1ccc2ccccc2n1 (configuration not stated)	72.3
CCOC(=O)C1CCN(C(=O)CN2CCCC2Cc2ccccc2)CC1 (configuration not stated)	-4.93
CN1CCCn2c(nc(CNC(=O)c3ccsc3)cc2=O)C1	35.8
CCc1noc(CCC(=O)N2CCC(c3ccn[nH]3)C2)n1 (configuration not stated)	10.97
Cc1nc(N2CCCCC2)ncc1-c1cc(=O)[nH]c(N2CCCC2)n1	68.1
C[C@@H]1CN(CC(=O)NCc2ccccn2)C[C@]1(C)O	19.8
O=C(c1cccs1)N1CCCC(c2cc(C(F)F)n3ncnc3n2)C1 (configuration not stated)	40
CCc1nc(CN(C)c2nccc(N3CCCC(O)C3)n2)no1 (configuration not stated)	20.3
Cc1ccc(CN2CCOC3(CCN(C(=O)C4CCOC4)CC3)C2)cc1 (configuration not stated)	39.3
CN(Cc1ccsc1)C(=O)Nc1ccc(S(C)(=O)=O)cc1	31.8
COc1cc(OC)cc(C(=O)N(C)Cc2nnc3ccccn23)c1	-6.14
CC(C)c1nnsc1CN1CCc2[nH]nc(-c3ccc(Cl)cc3)c2C1	50.1
CN(Cc1nnc2ccccn12)C(=O)CCC1CCCC1	54.7
CC(C)CN(CC(O)c1ccc(F)cc1)C(=O)c1cc[nH]n1 (configuration not stated)	39.5
CC(C)(C)C(Cn1cccn1)NC(=O)c1ccco1 (configuration not stated)	35.2
CN(C)C(=O)[C@H]1CCS(=O)(=O)[C@@H]2CN(c3ncc(F)cn3)C[C@H]12	54.8
Cc1n[nH]c(C)c1NC(=O)CN1CCCC1c1c(C)nn(C)c1C (configuration not stated)	9.54
CCC(CN1CCCCC1)NC(=O)C1(c2cccc(F)c2)CC1 (configuration not stated)	28.7
COCc1cnc2n1CCN(C(=O)c1cc3cc(Cl)ccc3o1)C2C (configuration not stated)	46.6
O=C(CCn1cccn1)N1CCSCC1	4.55
O=C(c1c[nH]c(=O)c(Cl)c1)N1C[C@H]2CC[C@@H](C1)N(Cc1ccccc1)C2	-23.2

SMILES	INHIBITION [%]
c1ccc2c(Cc3nnc([C@H]4CCN(C5CCCCC5)C4)o3)c[nH]c2c1	8.67
CCc1nc(CN2CCCN(c3nn4cc(C)nc4s3)CC2)no1	85.2
COC(=O)c1ccc(CN(C(C)C)C(C)C)o1	42.1
O=C(Cc1csc(Cc2ccccn2)n1)NCCCN1CCCC1=O	17.5
COc1ccnc(NC2CCN(CC(=O)N3CCCC3)CC2)n1	11.6
COc1cc(C(=O)Nc2cn[nH]c2)ccc1C	10.45
COc1cc(CNCCc2cnn(C)c2)cc(OC)c1OC	31.55
Cc1ccoc1C(=O)NC1CCN(Cc2cccc3ccccc23)CC1	56.4
Cc1nc(CCCNC(=O)[C@H]2CNC[C@@H](C(=O)N3CCCC3)C2)sc1C	6.72
COCc1noc(C2(c3ccc(F)cc3)CCOCC2)n1	15.1
c1csc(CN2CCCC3(COCCN(Cc4c[nH]nn4)C3)C2)c1 (configuration not stated)	31.7
COc1ccc(OC)c(-n2nnnc2SCC2CCCCO2)c1 (configuration not stated)	20.9
O=C(OCc1ccccc1)N1CC[C@H]2CC(CO)O[C@@H]2C1 (some centres not stated)	78.3
Clc1cccc(OCCCN2CCOC(Cn3cncn3)C2)c1 (configuration not stated)	14.1
Cc1ccccc1C1(CNC(=O)c2cccc(S(C)(=O)=O)c2)CC1	-8.22
CC(C)CCNC(=O)c1c(-n2cnnn2)sc2c1CCCC2	23.4
CNC(=O)c1cccnc1NCc1ccc(Cn2ccnc2)cc1	85.7
CCn1cnnc1CNC(=O)c1cc(F)ccc1OC	29.7
Cc1nnc(C(C)N2CCN(Cc3ccc(C(F)(F)F)cc3)CC2)o1 (configuration not stated)	-43.5
CCn1ccnc1CN1CCN(Cc2cccnc2)CC1C (configuration not stated)	33.5
Nc1ccnc(N2C[C@H](O)[C@@H](N3CCN(c4ccccn4)CC3)C2)n1	37.2
CC1(C)CN(c2cc(C3CC3)ncn2)C[C@]1(C)O	-1.04
CNC(=O)c1cn2cc(-c3ccccc3Cl)n(CC3CC3)c(=O)c2n1	33.3
CN(CCCc1ccc(C(F)(F)F)cc1)Cc1nccn1C	66.8
CS(=O)(=O)N1CCO[C@H]2[C@@H](Oc3ncccc3F)CC[C@@H]21	32.2
O=C(NCC1CCCO1)C1CCN(Cc2nc(C3CC3)no2)CC1 (configuration not stated)	40.2
